Screening data as filed in PubChem.
An excerpt weighted towards active compounds, which were near 6.3% of everything screened.
Abs 340nm: compound absorbs light at 340 nm | compound absorbance at 340 nm, fold over control | fold change at 10 µM | 65,000 tested, under 10 active;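 active = at 10 µM dose, initial 340 nm absorbance at least 2 fold that of control wells; inactive = change under 2 fold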;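 note: initial absorbance extrapolated from kinetic A340 decline of NADH oxidation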
Fluor 339 460: intrinsic fluorescence of library compounds, ex339/em460 – biochemical, MLSMR library, data from DPM-DC assay, artefact control, profiling panel. compound autofluorescence, ex339/em460 nm, NADH buffer; stronger effect = higher value; 1 = no-compound wells, NADH background. fluorescence fold increase at 10 µM. 65,000 compounds, 5.5% hits. AID 709;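 active = at 10 µM, mean starting fluorescence two-fold or more over control wells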;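 note: signal is the first read of a kinetic run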
DPM-DC inhibit: S. pneumoniae DPM-DC inhibition; AID 556; 65,000 compounds, 0.49% hits; calls only at 10 µM; purified DPM-DC, PK/LDH coupled NADH fluorescence;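 active = the 320 compounds with the highest percent inhibition in the single-dose primary screen, excluding strongly autofluorescent ones, cut at about 32% in these data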;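 note: kinetic rate of NADH fluorescence loss reporting ADP formed by the decarboxylase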
NADH enzymes: blocks coupling enzymes of NAD/NADH assays. coupled PK/LDH NADH assays, four targets. IC50, µM (top dose mostly 10 µM), for inactives: at the highest dose inhibition. 65,000 compounds, 0.02% hits. AID 774;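 active = single-dose screening hits from any of four coupled enzyme assays that gave an IC50 when retested across doses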;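 note: the DPM-DC format reads NADH fluorescence rather than 340 nm absorbance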
PMK inhibit: S. pneumoniae PMK inhibition. purified PMK, PK/LDH-coupled NADH absorbance 340 nm. inhibition, % at 10 µM. 65,000 compounds, 0.49% hits. AID 539;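 active = top-ranked compounds by inhibition in the single 10 µM screen, taking a fixed number of the strongest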;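 note: 0% = full reaction with DMSO carrier and 100% = background rate without enzyme reaction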
Spn MK inh: blocks S. pneumoniae mevalonate kinase; 65,000 compounds, 0.48% hits; AID 555; inhibition, % at 10 µM; purified MK, PK/LDH-coupled NADH absorbance 340 nm;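 active = ranked among the strongest by inhibition in the single 10 µM screen, a fixed top-ranked set picked for dose follow-up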
An asterisk follows results filed as active; i = inactive; . = not tested or not shown; + = active, no number.

SMILES	Abs 340nm	Fluor 339 460	DPM-DC inhibit	NADH enzymes	PMK inhibit	Spn MK inh
Cc1c(S(=O)(=O)Nc2cccc(Cl)c2)c(=O)n(C)c(=O)n1C	1.1	0.99	i	18%	0	55*
O=C(NCc1ccco1)C(Cc1ccccc1)N1C(=O)C2C3C=CC(C3)C2C1=O (stereo not given)	0.98	1.1	i	8%	18	7
CCC(=O)N(Cc1ccco1)c1nc(-c2cc(OC)ccc2OC)cs1	1	1	i	4%	5	5
CC(Oc1ccccc1)C(=O)N1CCCc2ccccc21 (stereo not given)	1	1.1	i	2%	3	6
CCCCCn1c(N(C)Cc2ccccc2)nc2c1c(=O)[nH]c(=O)n2C	1	1.1	i	2%	2	4
Cc1oc2c(CN3CCOCC3)c(O)ccc2c(=O)c1-c1ccc(Br)cc1	0.99	3.1*	.	6%	12	6
COc1cccc(C(=O)Nc2nnc(-c3ccc(Cl)cc3)o2)c1	1.1	1.3	i	5%	6	0
O=C(NCCN1CCOCC1)c1ccc2c(c1)N(Cc1ccccc1)C(=O)CS2	1	1.1	i	2%	19	3
O=C(NC1CC1)C1CCN(c2ccc(S(=O)(=O)N3CCOCC3)cc2Cl)CC1	0.97	1	i	7%	16	6
CCc1nnc2sc(-c3ccc(NC(=O)CSc4ccc(Cl)cc4)cc3)nn12	1.1	3*	+	17%	7	10
O=C(c1cccc(F)c1)N1CCN(C(=O)c2nn3cccnc3c2Cl)CC1	1.1	1.2	i	1%	0	3
CCOC(=O)c1ccccc1NC(=O)C1COc2ccccc2O1 (stereo not given)	1	1.1	i	6%	10	7
COc1ccc(NC(=O)CN2CCN(CC(=O)Nc3cc(OC)cc(OC)c3)CC2)cc1	0.98	1	i	2%	4	0
Cc1ccc(S(=O)(=O)C(C#N)c2nc3ccccc3nc2N2CCCC2)cc1 (stereo not given)	1	3.8*	.	7%	7	6
O=S1(=O)NC2CCCCCN2c2ccc(F)cc21 (stereo not given)	1.1	3.6*	i	11%	9	0
CC1(C)Cc2nc(N)c(C(=O)NCCO)cc2CO1	1.1	2.3*	.	4%	5	2
COc1ccc(Cn2nnnc2C(c2cc3ccc(OC)cc3[nH]c2=O)N2CCCCCC2)cc1 (stereo not given)	1.1	2	i	7%	16	1
N#Cc1nc(-c2ccc(OCc3ccccc3)cc2)oc1NCc1ccco1	1.1	2.4*	i	7%	10	12
O=C(CN(Cc1ccc2c(c1)OCO2)C(=O)CSc1nc2ccccc2o1)NC1CCCCC1	0.98	1.1	i	6%	13	5
FC(F)(F)c1cccc(N2CCN(Cc3ccoc3)CC2)c1	1.1	1.1	i	21%	12	50*
CC(=O)Nc1nc2n(n1)C(c1ccccc1)C=C(c1ccccc1)N2 (stereo not given)	1.1	1.8	i	12%	12	7
Cc1ccc(-c2noc(-c3cccs3)n2)cc1	1.1	1.1	i	1%	0	4
Cc1nc2ccccc2n2c(O)c(CC(=O)O)cc12	1	1.2	i	15%	42*	2
O=C(Nc1ccc(F)cc1F)c1cc2ncc(Br)cn2n1	1	1.1	i	5%	2	6
CCCCC(C(=O)NCCC(C)C)N(CCCN1CCOCC1)C(=O)c1snc(C(N)=O)c1N (stereo not given)	1.1	2.1*	i	7%	13	3
SMILES	Abs 340nm	Fluor 339 460	DPM-DC inhibit	NADH enzymes	PMK inhibit	Spn MK inh
COc1ccc(NC(=O)NS(=O)(=O)c2ccc(C)cc2)c(OC)c1	1	1.6	i	8%	11	12
CCCCn1c(SCC(=O)Nc2nc(C)cs2)nnc1-c1cccnc1	1	1.1	i	3%	9	1
COc1ccc(-c2oc3ncnc(NCCCN4CCOCC4)c3c2-c2ccc(OC)cc2)cc1	1.1	3.8*	.	17%	16	17
Oc1ccc(CN2CCCCC2)nc1-c1ccccc1	1.1	3.3*	i	5%	0	0
Cc1cccc(OCC(=O)Nc2ccc(N3CCN(S(C)(=O)=O)CC3)cc2)c1	0.99	1.1	i	8%	11	8
CN(C)c1oc(-c2ccc(OCc3ccccc3)cc2)nc1C#N	1.1	3.9*	.	12%	14	10
CCOC(=O)CCc1c(C)n(CC)c2ncnn2c1=O	1	1.1	i	7%	18	4
COc1cccc(-n2nnnc2SCC(=O)c2cc(OC)ccc2OC)c1	1	2.4*	i	7%	1	5
N=c1c(C(=O)NC2CCCC2)cc2c(=O)n3ccccc3nc2n1CCN1CCOCC1	1.1	1.9	.	5%	0	10
Cc1nc2c(c(=O)n1CC1CCCO1)c1nc3ccccc3nc1n2CCC(C)C (stereo not given)	1.1	2.3*	.	2%	3	0
O=c1[nH]c2cc3c(cc2cc1C(c1nnnn1C1CCCC1)N1CCSCC1)OCCO3 (stereo not given)	1	3.2*	.	17%	21	12
COc1ccc(NC(=O)c2ccco2)cc1NC(=O)c1cc2ccccc2o1	1.1	1.2	i	7%	16	2
O=C(O)CCSc1nnc(-c2ccncc2)n1-c1ccccc1	1	1.1	i	7%	0	8
CCOc1ccc(Cc2nn[nH]n2)cc1	1	1	i	2%	8	5
CCc1ccc(OCC(=O)Nc2ccc(-c3nc4ccccc4o3)c(O)c2)cc1	1.1	2.2*	.	9%	7	11
COC(=O)c1ccc(C2C(C#N)=C(C)NC3=C2C(=O)CC(C)(C)C3)cc1 (stereo not given)	1	4.7*	.	4%	3	5
CC(C)CNC(=O)c1c(N)n(/N=C/c2cccnc2)c2nc3ccccc3nc12	1	2.3*	.	6%	4	7
Cc1cc(=O)[nH]c(Cc2ccc(OC(C)C)cc2)n1	1	1.1	i	1%	3	0
COCCN1CCn2c(nc3cc(NC(=O)NC4CCCCC4)ccc32)C1	1	3.7*	.	9%	8	9
COc1ccc2[nH]cc(C(=O)CN3CCCCC3)c2c1	1.1	1.1	i	4%	5	8
COc1cc(C2C(C(N)=O)=C(C)Nc3nc(CCCO)nn32)cc(OC)c1OC (stereo not given)	1	1.1	i	9%	.	5
Cc1ccc(Cl)cc1N1CCN(Cc2nnnn2C2CCCCC2)CC1	1	1.1	i	8%	25*	0
O=C(Nc1ccc(Cl)cc1)Nc1ccccc1C(=O)NCc1ccco1	1.1	2.1*	i	7%	2	4
COc1ccc2[nH]c(=O)c(CN(CCc3ccccc3)Cc3nnnn3CC3CCCO3)cc2c1 (stereo not given)	1.1	2.5*	i	10%	12	2
Cc1cc(NCCCN2CCOCC2)n2nc(C)c(-c3ccc(F)cc3)c2n1	1.1	1.6	i	8%	25*	0
COC(=O)c1ccc(C(=O)OC)c(NS(=O)(=O)c2ccc(NC(C)=O)cc2)c1	1.1	2.2*	.	3%	6	0
